Source: PubChem (several laboratories)
Mtb BioA inh = BioA (M. tuberculosis) enzyme inhibition. purified M. tuberculosis BioA enzyme, plate reader. inhibition, % at 9.99 µM. hit rate 0.096% among 360,000. AID 602481; in the data active = inhibition above about 40%
Mtb FBA inh = Mtb fructose-bisphosphate aldolase inhibition | P9WQA3 | purified M. tuberculosis FBA, fluorescence read-out | inhibition, % at 1 µM | hit rate 2.3% among 360,000 | AID 588726;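 also: 0% = vehicle and 100% = reference inhibitor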
Target sequence (P9WQA3 whole entry, looked up): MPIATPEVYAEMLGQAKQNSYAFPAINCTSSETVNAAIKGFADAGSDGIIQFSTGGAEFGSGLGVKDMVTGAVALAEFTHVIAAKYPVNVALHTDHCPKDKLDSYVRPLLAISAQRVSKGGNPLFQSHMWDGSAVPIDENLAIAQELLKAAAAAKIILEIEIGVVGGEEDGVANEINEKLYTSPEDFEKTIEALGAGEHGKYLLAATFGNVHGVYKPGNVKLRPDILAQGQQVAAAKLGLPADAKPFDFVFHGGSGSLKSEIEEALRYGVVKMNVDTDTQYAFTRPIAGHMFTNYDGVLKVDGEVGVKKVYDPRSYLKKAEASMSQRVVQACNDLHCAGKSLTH
BH1578 lux ind = quorum light induction in luxS cqsA deficient V. cholerae; V. cholerae BH1578 lux reporter, luminescence, 6 h; AID 588436; activation, % at 18.7 µM; hit rate 0.16% among 350,000; in the data active = activation mostly above about 9.7%, no sharp cut-off
GDH-TPI counter-1 = inhibits GDH-TPI coupling enzymes, artifact for Mtb FBA screen. GDH-TPI coupled enzyme counterscreen, NADH absorbance. inhibition, % at 4.8 µM. hit rate 1.2% among 360,000. AID 588335; in the data active = inhibition above about 30%;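 also: 0% = DMSO wells and 100% = wells lacking the enzyme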
Mtb FBA confirm = confirmation of M. tuberculosis fructose-bisphosphate aldolase inhibitors; shares compounds with Mtb FBA inh; purified M. tuberculosis FBA, fluorescence read-out; inhibition, % at 1 µM; hit rate 78% among 5,600;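 also: 0% = vehicle wells and 100% = reference inhibitor wells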
GDH-TPI counter-2 = inhibits GDH-TPI coupling enzymes, flagging Mtb FBA hits; GDH-TPI coupled enzyme counterscreen, fluorescence; shares compounds with Mtb FBA inh; inhibition, % at 1 µM; AID 652141; hit rate 81% among 5,600; in the data active = inhibition above about 10%
GDH-TPI dose = counter-screen for M. tuberculosis FBA inhibitors: GDH-TPI dose response. shares compounds with Mtb FBA inh. GDH-TPI coupled enzyme assay, fluorescence, artifact counterscreen. IC50, µM. hit rate 79% among 170; call rule not given here
Active calls of the source: *; i = inactive; · = not tested or not shown; + = active, no number. Shown are actives, neighbours in structure and some others; about 3% of the full set was active somewhere. Rule as the data show it, unless noted: active = inhibition above about 27%; inactive = the rest.

SMILES | Mtb BioA inh | Mtb FBA inh | BH1578 lux ind | GDH-TPI counter-1 | Mtb FBA confirm | GDH-TPI counter-2 | others
Cc1cccc(C)c1C(O)c1ncc(-c2cccc3ccccc23)[nH]1 (centres undefined) | -1 | 56* | -1 | 9 | 5 | -1
Cc1ccc(S(=O)(=O)Nc2ccc3c(c2)C(=O)N([C@H](C)CO)C[C@@H](C)[C@H](CN(C)CC2CCCCC2)OCCCC[C@@H](C)O3)cc1 | 0 | · | · | · | · | ·
COc1ccc(-c2cnc3cccnn23)cn1 | 0 | 29* | i | -4 | -8 | -7
COc1c(C)cc(C(O)c2ncc(-c3ccccc3C(F)(F)F)[nH]2)cc1C (centres undefined) | 0 | -3 | -1 | 1 | · | ·
CCN(CC)CCNc1nc(SC)nc2sc3c(c12)CCN(C)C3 | 4 | 41* | 4 | 1 | 97* | 75*
Cc1cccc(NC(=O)C(C)SCc2nc3sc4c(c3c(=O)[nH]2)CCCC4)n1 (centres undefined) | 1 | 31* | -1 | 6 | 153* | 93*
C=CCn1c(O)c(N=NC(=S)Nc2ccc(OC)cc2)c2ccccc21 | 1 | -10 | 0 | 19 | · | ·
COc1ccccc1/C=N/NC(=O)c1cc2c(ccc3ccccc32)o1 | 0 | 12 | 2 | 22 | · | ·
OC[C@@H]1[C@@H](c2ccccc2)C(c2ccccc2)=NN1c1ccccc1 | 0 | 49* | 1 | 3 | 120* | 91*
CSc1nc(C)c(Cc2c(F)cccc2Cl)c(=O)[nH]1 | -2 | 1 | 1 | 10 | · | ·
CCN(C(=O)c1coc(=O)c(Br)c1)c1ccc2c(c1)OCO2 | 0 | 80* | -1 | 24 | + | 183*
COc1cccc(OCc2cc(C3Nc4ccccc4C(=O)N3Cc3ccco3)ccc2OC)c1 (centres undefined) | 12 | 13 | 5 | 3 | · | ·
c1ccc2c(c1)OCCc1c-2[nH]c2ccccc12 | 0 | 47* | -1 | -4 | 75* | 55*
CN1CC=C2C(C#N)=C(N)C(C#N)(C#N)C(Cc3ccccc3)C2C1 (centres undefined) | -5 | 32* | i | 15 | 164* | 151*
CCS(=O)(=O)Nc1ccccc1C(N)=O | · | 44* | 0 | -3 | 14 | 0 | GDH-TPI dose=4.3*
C[C@@H]1CN([C@@H](C)CO)C(=O)c2ccccc2-c2ccccc2CO[C@H]1CN(C)S(C)(=O)=O | -3 | · | · | · | · | ·
O=C(NNC(=O)c1cc(-c2ccco2)nc2ccccc12)c1ccccc1 | 0 | 50* | i | 3 | 68* | 61*
CCC(=O)N(C)C[C@H]1Oc2cc(-c3ccc(OC)cc3)ccc2S(=O)(=O)N([C@H](C)CO)C[C@@H]1C | 2 | · | · | · | · | ·
C[C@@H]1CN([C@@H](C)CO)C(=O)c2ccccc2-c2ccccc2CO[C@H]1CN(C)C(=O)Nc1ccc(F)cc1 | -2 | · | · | · | · | ·
CN(C)c1nc(OCCNC(=O)Nc2ccccc2)nc(N(C)C)n1 | 0 | 1 | 1 | 1 | · | ·
COCCNC(=O)C[C@@H]1C[C@@H]2c3cc(NC(=O)c4cccnc4)ccc3O[C@@H]2[C@H](CO)O1 | 12 | · | · | · | · | ·
CC1CC(C)CN(c2oc(-c3ccccc3F)nc2C#N)C1 (centres undefined) | 2 | 60* | 1 | 10 | 101* | 78*
COc1ccc(CNC(=O)C2(C)Cc3c(-c4ccccc4)ccnc3O2)cc1OC (centres undefined) | 3 | 0 | i | 4 | · | ·
CC1CCN(C(=O)c2cc(Cl)nc3ccccc23)CC1 | · | 2 | i | -1 | · | ·
C[C@H]1CN([C@@H](C)CO)C(=O)Cc2cc(NC(=O)Cc3ccccc3)ccc2O[C@@H]1CN(C)Cc1ccncc1 | 15 | · | · | · | · | ·
SMILES | Mtb BioA inh | Mtb FBA inh | BH1578 lux ind | GDH-TPI counter-1 | Mtb FBA confirm | GDH-TPI counter-2 | others
Cc1c(-c2ccccc2Br)nc2ccccc2c1C(=O)O | · | -2 | 1 | -3 | · | ·
COc1ccc2nccc(C(N)=O)c2c1 | 1 | 49* | 0 | -7 | 43* | 28*
C[C@H]1CCCCO[C@@H](CN(C)C)[C@@H](C)CN([C@@H](C)CO)C(=O)c2cc(NC(=O)CCC(F)(F)F)ccc2O1 | -1 | · | · | · | · | ·
N#C/C(=C\c1c(Oc2ccc(Cl)cc2)nc2ccccn2c1=O)C(=O)NC1CCS(=O)(=O)C1 (centres undefined) | 13 | 86* | i | 8 | + | 182*
O=c1nc(-c2ccccc2)n(-c2ccccc2)[nH]1 | 0 | 39* | 0 | -4 | 157* | 129*
C[C@@H]1CN([C@H](C)CO)C(=O)Cc2cc(NC(=O)C3CCCCC3)ccc2O[C@@H]1CN(C)S(=O)(=O)c1ccc(F)cc1 | 0 | · | · | · | · | ·
CCC(C)(C)NC(=S)Nc1ccc(-c2nc3ccc(C)cc3s2)cc1 | -3 | 92* | 0 | 28 | 2 | -3
COc1ccc(-c2cnc(C(N)=O)c(=O)[nH]2)cc1 | -2 | 65* | 0 | 14 | 71* | 60*
O=C(NCC[C@@H]1CC[C@@H](NC(=O)C2CCCCC2)[C@H](CO)O1)c1ccc(F)cc1 | -3 | · | · | · | · | ·
CN(C)c1ncccc1-c1nc2ccccc2s1 | · | 30* | -1 | 13 | 31* | 17*
COC(=O)c1ccc2[nH]c(C)cc(=O)c2c1 | · | 34* | 0 | 11 | 95* | 85*
C[C@@H]1CN([C@@H](C)CO)S(=O)(=O)c2ccc(-c3cncnc3)cc2O[C@H]1CN(C)CC1CC1 | -1 | · | · | · | · | ·
COc1ccc(-c2nc3ncccn3c2Br)cc1 | · | 49* | 0 | 14 | + | 186*
COc1ccc(CNC(=O)COc2cc3c(c4oc(=O)cc(C)c24)CCC(C)(C)O3)cc1OC | 0 | 39* | 0 | 14 | 54* | 38*
COc1ccc(/C=C2\Oc3cc(OCC(=O)N4CC(O)C[C@H]4C(=O)O)ccc3C2=O)c(OC)c1OC (some centres undefined) | 0 | -1 | 0 | 25 | · | ·
CNC[C@H]1OCCCC[C@@H](C)Oc2ccc(NC(=O)Nc3cccc4ccccc34)cc2C(=O)N([C@H](C)CO)C[C@@H]1C | -2 | · | · | · | · | ·
COc1cccc(NC(=O)N(C)C[C@H]2Oc3cc(-c4ccccc4F)ccc3S(=O)(=O)N([C@H](C)CO)C[C@H]2C)c1 | 2 | · | · | · | · | ·
COc1ccc(-c2nc(C#N)c(NCc3ccc(F)cc3)o2)cc1OC | 3 | 103* | -1 | 10 | 74* | 55*
O=C(Nc1cccc(Cl)c1)N[C@@H]1CC[C@@H](CCNC(=O)C2CC2)O[C@H]1CO | 0 | · | · | · | · | ·
C[C@@H]1CN([C@H](C)CO)C(=O)c2cc(C#CC(C)(C)O)cnc2O[C@H]1CN(C)C(=O)CC1CC1 | -1 | · | · | · | · | ·
Cc1cc(NCCCO)n2nc(-c3cccs3)cc2n1 | · | 33* | 0 | 0 | 68* | 56*
CC(C)CC#Cc1cnc2c(c1)C(=O)N([C@@H](C)CO)C[C@@H](C)[C@@H](CN(C)C(=O)c1ccc3c(c1)OCO3)O2 | 1 | · | · | · | · | ·
COc1ccc(CC(=O)NCc2ccccc2)cc1 | -2 | -1 | i | -6 | · | ·
CC(=O)OC(C(=O)NCc1ccc2c(c1)OCO2)c1ccccc1Cl (centres undefined) | 0 | 105* | i | 4 | 120* | 92*
C[C@H](CO)N1C[C@H](C)[C@H](CN(C)C)Oc2cc(Br)ccc2S1(=O)=O | 1 | · | · | · | · | ·
Cn1cc(C(=O)N/N=C/c2cccc(O)c2)ccc1=O | 0 | -1 | 0 | 5 | · | ·
